Drawing on PubChem BioAssay (EPA / NIEHS), this text covers AC50 and outcome for 38 molecules.

Several values for one entry are separate records, joined by “and”; a condition that tells them apart may be missing. Equal entries are not always repeated. Where a structure was tested more than once in an assay, its records may differ in their call. Activity calls are given as the source filed them. The calls were made as follows: active = hit-call score of the fitted dose curve at least 0.9, where 1 is the maximum; inactive = score below 0.9.

Sequence of Tumor necrosis factor (Homo sapiens) (P01375 whole entry, looked up): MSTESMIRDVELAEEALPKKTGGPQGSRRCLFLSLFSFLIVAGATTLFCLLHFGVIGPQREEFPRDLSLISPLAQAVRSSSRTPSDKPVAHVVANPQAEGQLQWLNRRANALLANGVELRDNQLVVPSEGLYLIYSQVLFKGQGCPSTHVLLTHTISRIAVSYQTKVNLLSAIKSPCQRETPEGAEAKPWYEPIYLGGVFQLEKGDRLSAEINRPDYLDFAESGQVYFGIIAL

Read-out in this test: Tumor necrosis factor (Homo sapiens) (UniProt P01375)
Nature of the test: BSK_LPS_TNFa: BioMAP Diversity Plus: LPS Assay for Tumour Necrosis Factor alpha (TNFa) Biomarker Activity (AID 2283085). The note with it: primary human HUVEC with PBMC; actives raise or lower the signal. As for the experimental part:
BSK_LPS is a cell-based, multiplexed-readout assay that uses umbilical vein endothelium and peripheral blood mononuclear cells, a human vascular primary cell co-culture, with measurements taken at 24 hours after chemical dosing in a 96-well plate.BSK_LPS_TNFa is an assay component measured in the BSK_LPS assay. It measures TNF-a antibody related to regulation of gene expression using ELISA technology.Data from the assay component BSK_LPS_TNFa was analyzed into 1 assay endpoint. This assay endpoint, BSK_LPS_TNFa, was analyzed with bidirectional fitting relative to DMSO as the negative control and baseline of activity. Using a type of binding reporter, gain or loss-of-signal activity can be used to understand changes in the signaling as they relate to the gene TNF. Furthermore, this assay endpoint can be referred to as a primary readout, because this assay has produced multiple assay endpoints where this one serves a signaling function. To generalize the intended target to other relatable targets, this assay endpoint is annotated to the cytokine intended target family, where the subfamily is inflammatory factor.
The levels of cell surface (or secreted, indicated by the prefix "s") biomarker endpoints were measured by ELISA. Overt cytotoxicity to cells in confluent adherent cultures (all systems other than the BT system) was assessed by measuring total protein levels using sulforhodamine B (SRB) staining in parallel cultures at the time of biomarker measurements, indicated as SRB endpoints. For proliferation assays for adherent cell types, individual cell types are cultured at sub-confluence and relative cell numbers quantified by SRB staining at time points optimized for each system (48 h: 3C and CASM3C systems; 72 h: BT and HDF3CGF systems; 96 h: SAg system). SRB was performed by staining cells with 0.1% SRB after fixation with 10% TCA and reading wells at 560 nm.Viability and proliferation of PBMC (T cells) was quantified by Alamar Blue reduction for the SAg and BT systems. For PBMC viability (referred to as PBMC Cytotoxicity within the assay endpoint names), cells were plated (75,000/well in a 96-well plate) and then chemical samples added for 1 h before addition of activators, SEB and TSST-1 (20 ng/mL final concentration each). Cells were incubated for 90 h. Then, Alamar Blue (20 uL/well) (Invitrogen, Cat DAL1100) was added for 6 h, and the plates were read with a fluorescence microplate reader at 546/580 nm (excitation/emission). For PBMC proliferation, cells were plated and activated as above but incubated for only 16 h prior to addition of Alamar Blue. Plates were read after 6 h.
In the case of `CC(C)(c1ccccc1)c1ccc(O)cc1`, the AC50 is 31.5 µM (active). For the molecule `C=CC(=O)NCNC(=O)C=C`, the outcome was inactive. The same measure, in the same setting: the result for `Clc1ccc(Cl)cc1` reads “inactive”; that for `CC#Cc1cc(C)nc(Nc2ccccc2)n1`, “inactive”; that for `CCC(C)(c1ccc(O)cc1)c1ccc(O)cc1`, “inactive”. As to `CN(C)c1nc(=O)n(C2CCCCC2)c(=O)n1C`, the outcome was inactive. As for `O=C(O)C(F)(F)C(F)(F)C(F)(F)C(F)(F)C(F)(F)C(F)(F)C(F)(F)C(F)(F)C(F)(F)F`, the AC50 was 54.1 µM (active) and 43.6 µM (active); the outcome was inactive.

`C=CC(N)=O`: the outcome was inactive. Take `ClC(Cl)=C(c1ccc(Cl)cc1)c1ccc(Cl)cc1`: the concentration at half-maximal activity (AC50) was 31.8 µM (active). `Cc1cc(-c2ccc(N)c(C)c2)ccc1N`: the result was inactive. As for `CCCCCCOC(=O)c1ccccc1C(=O)OCCCCCC`, the outcome was inactive. For `Oc1c(Cl)c(Cl)c(Cl)c(Cl)c1Cl`, the concentration at half-maximal activity (AC50) is 20 µM (active) and the outcome was inactive. As for `C1CC2OC2CC1C1CO1` (stereo not given), the result was inactive. For `C[C@]12CCC(=O)C=C1CC[C@@H]1[C@@H]2CC[C@]2(C)C(=O)CC[C@@H]12`, the outcome was inactive. For `Cc1cccc(C)c1N`, the outcome was inactive. Take `N#Cc1ccc(N(CC(N)=O)CC(F)(F)F)cc1C(F)(F)F`: the result was inactive. On to `Clc1ccc(C(c2ccccc2Cl)C(Cl)(Cl)Cl)cc1` (stereo not given), for which the concentration at half-maximal activity (AC50) is 23.8 µM (active). Consider `CCC(C)c1cc([N+](=O)[O-])cc([N+](=O)[O-])c1O` (stereo not given), for which the outcome was inactive. Still for that read-out and setting: the result for `Nc1ccc(-c2ccc(N)cc2)cc1` reads “inactive”.

`O=C(NC(=O)c1cc(F)c(F)cc1Cl)Nc1cc(F)ccc1N1CCC(C(=O)O)CC1`: the AC50 was 10 µM (active). Consider `O=C(O)C(F)(F)C(F)(F)C(F)(F)C(F)(F)C(F)(F)C(F)(F)C(F)(F)C(F)(F)F`, for which the outcome was inactive.

For `CCOC(=O)C(O)(c1ccc(Cl)cc1)c1ccc(Cl)cc1`, the AC50 is 39.3 µM (active). For the molecule `CCC(C)(CC)c1cc(NC(=O)c2c(OC)cccc2OC)on1`, the result was inactive. As to `ClC1=C(Cl)[C@]2(Cl)[C@@H]3[C@H]4C[C@H]([C@@H]5O[C@H]45)[C@@H]3[C@@]1(Cl)C2(Cl)Cl`, the concentration at half-maximal activity (AC50) is 4.16 µM (active).

Take `O=NN(c1ccccc1)c1ccccc1`: the AC50 was 3.97 µM (active).

For the molecule `Oc1ccc(Cl)cc1Cl`, the outcome was inactive.

`ClC1=C(Cl)[C@]2(Cl)[C@@H]3[C@@H]4C[C@@H]([C@H]5O[C@@H]45)[C@@H]3[C@@]1(Cl)C2(Cl)Cl`: the AC50 was 3.05 µM (active).

As for `CCCCCCCCOC(=O)c1ccccc1C(=O)OCCCCCCCC`, the result was inactive. For the molecule `CCOP(=S)(OCC)SCSC(C)(C)C`, the AC50 is 35.2 µM (active). For the molecule `Cc1ccccc1[N+](=O)[O-]`, the outcome was inactive. The same measure, in the same setting: the result for `O=S(=O)(O)C(F)(F)C(F)(F)C(F)(F)C(F)(F)C(F)(F)C(F)(F)F` reads “inactive”. On to `Cc1cc2c3c(c1)C(c1ccccc1)=N[C@@H](NC(=O)c1ccncc1)C(=O)N3CC2`, for which the AC50 was 7.3 µM (active). For the molecule `Cc1ccc(O)c(C)c1`, the result was inactive. Consider `O=C(O)C(F)(F)C(F)(F)C(F)(F)C(F)(F)C(F)(F)F`, for which the result was inactive. Regarding `CCCN(CCC)N=O`, the result was inactive. As for `Cc1ccccc1O`, the result was inactive.

Regarding `CCC(=O)O[C@H]1CC[C@H]2[C@@H]3CCC4=CC(=O)CC[C@]4(C)[C@H]3CC[C@]12C`, the AC50 was 32.1 µM (active). The same measure, in the same setting: the result for `CC(c1ccc(O)cc1)(c1ccc(O)cc1)c1ccc(O)cc1` reads 32.6 µM (active).
